In PubChem BioAssay AID1259415 (National Center for Advancing Translational Sciences (NCATS), 2018):
Out of some 410,000 compounds screened, about 18,000 (4.4%) were called active. About 7% were inconclusive and are not listed. Rule as the data show it: active = activity change below about -60%; inconclusive = no clear call, values can overlap the other calls; inactive = above about -39%. For the sample, actives were picked, then their nearest neighbours and some compounds at random.

assay: qHTS Assay for inhibitors of the human cytomegalovirus (HCMV); conditions: HFF cells, HCMV-luciferase reporter, 72 h; at 57.5 µM; active compounds read low
In short: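 After 16 h attachment at 37C, HFF cells received test compound and HCMV-luciferase (1 PFU/cell); reporter luminescence read 72 h later, data normalized against buffer-only and known inhibitor Salinomycin.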
% is scaled to controls: 0 for no effect and ±100 for the full control effect.

Structure (SMILES) | activity change, negative = inhibition
Cc1ccc2cccc(NC(=O)c3ccc(OC(C)C)cc3)c2n1 | 9.69% (inactive)
O=C(c1cccc(C(=O)N2CCN(c3ccc(F)cc3)CC2)c1)N1CCN(c2ccc(F)cc2)CC1 | -88.8% (active)
O=C(NCc1cc(F)cc(C(F)(F)F)c1)C1CCC(=O)N(C2CCCC2)C1 (centres undefined) | 8.32% (inactive)
Oc1ccccc1-c1nc2ccc(Cl)cn2c1Nc1ccc2c(c1)OCCO2 | -5.59% (inactive)
CCOC(=O)CNc1nc(Cl)nc(Nc2ccc(OC)cc2OC)n1 | -6.89% (inactive)
CC(C)(C)OC(=O)C[C@H]1C/C=C\C[C@@H](CC(=O)N[C@H](CO)Cc2ccccc2)C(=O)NC[C@@H](c2ccccc2)OC1=O | -8.79% (inactive)
c1coc(CNc2ncnc3ccccc23)c1 | -64.6% (active)
CC(C)(C)c1ccccc1NC(=O)CN1C(=O)NC2(CCCC2)C1=O | 19.2% (inactive)
CN(CC(=O)NCCN1CCOCC1)S(=O)(=O)c1ccc(F)cc1 | -13.5% (inactive)
CCOc1ccccc1Nc1nnc(SCc2ccc(C(=O)OC)o2)s1 | -61.9% (active)
O=C(OCc1nc2ccccc2[nH]1)C1CCCCC1 | 4.12% (inactive)
Cc1ccc(NC(=O)Nc2sc3nc4n(c(=O)c3c2C)CCC(C)CC4)c(Cl)c1 (centres undefined) | -0.215% (inactive)
Cc1cccc(-n2c(=O)c3c(c4cc(C)ccc4n3C)n(CC(=O)Nc3ccccc3Cl)c2=O)c1 | -1.31% (inactive)
Brc1ccc(Nc2c3c(nc4ncnn24)CCC3)cc1 | -30.4% (inactive)
CCC(=O)c1ccc(OCC(O)CN2C(=O)NC(C)(C)C2=O)cc1 (centres undefined) | -18.3% (inactive)
COc1ccc(CCNC(=O)CCCn2c(=O)c3ccccc3n(Cc3ccc(C)cc3)c2=O)cc1OC | 8.21% (inactive)
O=C(NCc1ccccc1)C(=O)NCC(c1ccco1)S(=O)(=O)c1ccc(Cl)cc1 (centres undefined) | -24.1% (inactive)
O=C(NCC(c1ccc2c(c1)OCO2)N1CCN(c2ccccc2)CC1)C(=O)Nc1ccccc1F (centres undefined) | 9.73% (inactive)
CCOC(=O)N/N=C/c1cccnc1 | -60.5% (active)
CCc1ccc2c(c1)NC(=O)C2(C)Cc1ccc(OC(F)(F)F)cc1 (centres undefined) | -75.3% (active)
CC1CCCCC1NC(=O)CSc1nnc(N)s1 (centres undefined) | 41.4% (inactive)
COC(=O)C(c1ccccc1)N1CCCCCC1 (centres undefined) | -22.2% (inactive)
O=c1c2ccccc2nc2n1C(CSCc1ccccc1)CS2 (centres undefined) | -74.9% (active)
CCOC(=O)CCC(=O)OCC(=O)NC(C)C1CC2CCC1C2 (centres undefined) | -99.5% (active)
Cc1ccc(C)c(OCCC(=O)Nc2cccc(S(=O)(=O)N3CCCC3)c2)c1 | -23.7% (inactive)
O=C1CCC(C(=O)OCC(=O)Nc2ccc(OC(F)F)cc2)=NN1 | 5.49% (inactive)
CNC[C@H]1OCc2cnnn2CCCC(=O)N([C@H](C)CO)C[C@@H]1C | -9.25% (inactive)

Structure (SMILES) | activity change, negative = inhibition
CN(C)CCCN(C(=O)c1ccc(S(=O)(=O)N2CCCc3ccccc32)cc1)c1nc2ccc(F)cc2s1 | -113% (active)
CCOC(=O)c1cc2c(=O)n3ccccc3nc2n(Cc2ccco2)c1=NC(=O)c1ccc(F)cc1 | -0.814% (inactive)
CCOC(=O)C(C)n1cnc2scc(-c3ccc(C)c(C)c3)c2c1=O (centres undefined) | -39.3% (inactive)
CCCCN(C)c1nnc(NC(=O)Nc2ccc(Br)c(C)c2)s1 | -4.35% (inactive)
N#C/C(=C\c1ccccc1F)c1nc2ccccc2c(=O)[nH]1 | -22.3% (inactive)
Cc1cc(=O)c2cc(C(=O)Nc3cccc(C)c3C)ccc2[nH]1 | -7.29% (inactive)
Cc1ccc(Nc2c3c(nc4ccccc24)CCC3)cc1 | -74.2% (active)
CC(C)OC(=O)c1sc2nc3c(cc2c1N)C(=O)CCC3 | 45.7% (inactive)
CC1CCCCN1CC(=O)N1CCCc2c1c(=O)oc1ccc(OCc3ccccc3)cc21 (centres undefined) | -2.34% (inactive)
O=S1(=O)c2c(cccc2N2CCCC2)O[C@H](COCc2ccccc2)CN1C1CC1 | -34% (inactive)
CCN(C(=O)COC(=O)Cc1c(F)cccc1Cl)c1c(N)n(Cc2ccccc2)c(=O)[nH]c1=O | 2.58% (inactive)
CCOc1ccc(Nc2oc(/C=C/c3ccc(F)cc3)nc2C#N)cc1 | 11.4% (inactive)
Cc1nc(Nc2ccccc2F)c2nnn(Cc3ccccc3Cl)c2n1 | 33.3% (inactive)
O=C1Cc2cc(S(=O)(=O)Nc3ccc(OC(F)(F)F)cc3)cc3c2N1CCC3 | 14.6% (inactive)
Cc1ccc(S(=O)(=O)N2[C@@H](c3cccc4ccccc34)C(C(=O)O)=C[C@H]2C(C)(C)C)cc1 | -14.1% (inactive)
CCCOc1ccc(Cc2c(O)nc(SC)[nH]c2=O)cc1C | 15.7% (inactive)
Cc1ccn2c(Nc3ccc4c(c3)OCCO4)c(-c3ccc(C)s3)nc2c1 | 10.7% (inactive)
c1ccc2c(c1)OCC(CNc1ncnc3nc[nH]c13)O2 (centres undefined) | -61.6% (active)
O=C(CSc1nnc(SCc2ccc(Cl)cc2)s1)N/N=C/c1ccccc1Cl | 13.9% (inactive)
CCN1CCN(Cc2c(O)ccc3oc(C)c(C(=O)Nc4ccc(C)cc4C)c23)CC1 | -4.07% (inactive)
COC(=O)c1cnc(N2CCN(c3ccccc3OC)CC2)c2ccccc12 | -6.88% (inactive)
COc1ccc(CCNC(=O)CCCn2c(=O)c3ccccc3n(Cc3ccc(F)cc3Cl)c2=O)cc1OC | 12.1% (inactive)
CCOC(=O)c1sc(/N=C/C2=C(O)CC(C)(C)CC2=O)c(C(=O)OCC)c1C | -33.1% (inactive)
Cc1ccc(Oc2cc(NC(=O)CCCn3nc(C)c([N+](=O)[O-])c3C)cc([N+](=O)[O-])c2)cc1 | 3.84% (inactive)
Brc1cccc(-c2nnn3c2nc(NC2CCCCC2)c2ccccc23)c1 | 34.7% (inactive)
Cc1ccccc1CSc1nc2c([nH]c3ccccc32)c(=O)n1C | 34.5% (inactive)
CCn1c(SCC(=O)N/N=C/c2ccccc2OCC(=O)O)nnc1-c1ccc(C(C)(C)C)cc1 | 0% (inactive)
